Measurements: the supplement of paper PMC12494721
Structures can show the parent of a compound that is named as a salt.

system: Klebsiella aerogenes DSM 30053; assay: fold change of Histamine concentration vs plate DMSO controls (fold change (ratio)); higher = more amine produced, active = hit call of the paper (significant change in both replicates, either direction); conditions: incubation time: 27 h, anaerobic, 37 °C
How it was run: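 Anaerobic mGAM cultures of four gut bacterial strains were grown at 37 °C for 27 h in 80 µL wells, starting at OD 0.1 before 1:1 dilution. Compounds were at 20 µM final (sweeteners 50 µM). Whole cultures were extracted with cold acetonitrile/methanol containing 0.1% formic acid and centrifuged. Amines were quantified by LC–triple-quadrupole MS (dynamic MRM) against external calibration curves and drift-corrected within batch. Each value is the fold change versus plate DMSO controls, averaged over 2 biological replicates.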

| Compound | fold change of Histamine concentration |
| --- | --- |
| Nc1nc(CC(=O)Nc2ccc(CCNC[C@H](O)c3ccccc3)cc2)cs1 [Mirabegron] (20 µM) | 0.931 (inactive) |
| CS(=O)(=O)OCCCCOS(C)(=O)=O [Busulfan] (20 µM) | 0.992 (inactive) |
| CCN(CC)CCOC(=O)C(Cc1cccc2ccccc12)CC1CCCO1 (centres undefined) [Nafronyl oxalate] (20 µM) | 0.982 (inactive) |
| C[C@H]1O[C@@H](O[C@H]2[C@@H](O)C[C@H](O[C@H]3[C@@H](O)C[C@H](O[C@H]4CC[C@@]5(C)[C@H](CC[C@@H]6[C@@H]5C[C@@H](O)[C@]5(C)[C@@H](C7=CC(=O)OC7)CC[C@]65O)C4)O[C@@H]3C)O[C@@H]2C)C[C@H](O)[C@@H]1O [Digoxin] (20 µM) | 1.05 (inactive) |
| COc1cc(N)c(Cl)cc1C(=O)NC1CCN(CCCOc2ccc(F)cc2)CC1OC (centres undefined) [Cisapride] (20 µM) | 0.959 (inactive) |
| O=C(O[C@@H]1C[C@@H]2C[C@H]3C[C@H](C1)N2CC3=O)c1c[nH]c2ccccc12 [Dolasetron mesilate] (20 µM) | 0.981 (inactive) |
| Cc1oncc1C(=O)Nc1ccc(C(F)(F)F)cc1 [Leflunomide] (20 µM) | 1.06 (inactive) |
| CC(C)Cn1cnc2c(N)nc3ccccc3c21 [Imiquimod] (20 µM) | 0.998 (inactive) |
| Clc1ccc2c(c1)C(N1CCNCC1)=Nc1ccccc1O2 [Amoxapine] (20 µM) | 0.961 (inactive) |
| CCCCCN(C)CCC(O)(P(=O)(O)O)P(=O)(O)O [Ibandronate sodium] (20 µM) | 1.04 (inactive) |
| CN1CCc2c(c3ccccc3n2Cc2ccccc2)C1 [Mebhydroline 1,5-naphtalenedisulfonate] (20 µM) | 1.01 (inactive) |
| C=C1/C(=C\C=C2/CCC[C@]3(C)[C@@H]([C@H](C)/C=C/[C@@H](O)C4CC4)CC[C@@H]23)C[C@@H](O)C[C@@H]1O [Calcipotriene] (20 µM) | 1.02 (inactive) |
| Cc1nc(=O)c2cc(CN(C)c3ccc(C(=O)N[C@@H](CCC(=O)O)C(=O)O)s3)ccc2[nH]1 [Raltitrexed] (20 µM) | 1 (inactive) |
| Cc1cn[nH]c1 [Fomepizole] (20 µM) | 1.03 (inactive) |
| CC[C@@H]1C(=O)OC[C@@H]1Cc1cncn1C [Pilocarpine nitrate] (20 µM) | 0.95 (inactive) |
| C=C(CC)C(=O)c1ccc(OCC(=O)O)c(Cl)c1Cl [Ethacrynic acid] (20 µM) | 0.964 (inactive) |
| Cc1cccc(C)c1OCC(=O)N[C@@H](Cc1ccccc1)[C@@H](O)C[C@H](Cc1ccccc1)NC(=O)[C@H](C(C)C)N1CCCNC1=O [Lopinavir] (20 µM) | 0.963 (inactive) |
| OCCN1C[C@H](O)[C@@H](O)[C@H](O)[C@H]1CO [Miglitol] (20 µM) | 1.02 (inactive) |
| CCOc1ccccc1OCC1CNCCO1 (centres undefined) [Viloxazine hydrochloride] (20 µM) | 0.986 (inactive) |
| CC[C@@]1(O)C(=O)OCc2c1cc1n(c2=O)Cc2cc3c(CN(C)C)c(O)ccc3nc2-1 [Topotecan] (20 µM) | 1.1 (inactive) |
| CC(C)N1CCN(c2ccc(OCC3COC(Cn4cncn4)(c4ccc(Cl)cc4Cl)O3)cc2)CC1 (centres undefined) [Terconazole] (20 µM) | 0.996 (inactive) |
| CN1CCN(c2c(F)cc3c(=O)c(C(=O)O)cn4c3c2OCN4C)CC1 [Marbofloxacin] (20 µM) | 0.107 (active) |
| O=C(O)c1cc(=O)[nH]c(=O)[nH]1 [Orotic acid] (20 µM) | 0.955 (inactive) |
| c1ccc2c(c1)Cc1ccccc1-2 [Fluorene] (20 µM) | 0.932 (inactive) |
| Oc1c(Br)cc(Br)c2cccnc12 [Broxyquinoline] (20 µM) | 1.09 (inactive) |
| CCC[C@@H]1C[C@@H](C(=O)N[C@@H]([C@H]2O[C@H](SC)[C@H](O)[C@@H](O)[C@H]2O)[C@H](C)Cl)N(C)C1 [Clindamycin hydrochloride] (20 µM) | 1.54 (inactive) |
| COC(=O)Nc1nc2cc(Sc3ccccc3)ccc2[nH]1 [Fenbendazole] (20 µM) | 1.07 (inactive) |
| CN(c1nccc(=O)[nH]1)C1CCN(c2nc3ccccc3n2Cc2ccc(F)cc2)CC1 [Mizolastine] (20 µM) | 1.03 (inactive) |
| CC[N+](C)(C)c1cccc(O)c1 [Edrophonium chloride] (20 µM) | 1.07 (inactive) |
